Consider ten molecules from PMC5540273 (PLoS ONE, 2017).

SMILES strings stand for the structures. “And” between values parts separate entries of the source, which are not always exact repeats. Identical values can stand only once. Like-named read-outs stand apart in the source and are kept apart here.

The test system of one experiment is ERN1. The note with it: concentration: 1 μM, replicates: in singlicate, n = 1.
For another experiment, the system named is T1, FAK.
T1 construct: gene PTK2
The note with it: concentration: 1 μM, replicates: in singlicate; n = 1.

The next experiment relates to FER. The note with it: concentration: 1 μM, replicates: in singlicate, n = 1.
In a further experiment the test system is FES. The note with it: concentration: 1 μM, replicates: in singlicate; n = 1.
The test system of another experiment is FGFR1. The note with it: concentration: 1 μM, replicates: in singlicate, n = 1.
Another experiment concerns FGFR2. The note with it: concentration: 1 μM, replicates: in singlicate; n = 1.
For the next experiment, the system named is FGFR3. The note with it: concentration: 1 μM, replicates: in singlicate; n = 1.
A further experiment has as its system FGFR4. The note with it: concentration: 1 μM, replicates: in singlicate; n = 1.
In the next experiment the test system is FGR. The note with it: concentration: 1 μM, replicates: in singlicate, n = 1.
Another experiment deals with FLT1. The note with it: concentration: 1 μM, replicates: in singlicate, n = 1.
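Note: KINOMEscan kinase panel screen.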

For `COc1ccc(Nc2nccc(N3CCC(NC(=O)Nc4cccc(C(C)=O)c4)C3)n2)cc1` (stereo not drawn) [GSK1379731], the “%Inh” value in the experiment on ERN1 is given as 0%; in the experiment on FAK, 0%; in the experiment on FER, 12%; in the experiment with FES, 1%; in the experiment on FGFR1 it was 3%; in the experiment on FGFR2, 0%. The “%Inh” value in the experiment with FGFR3 amounted to 2%; in the experiment with FGFR4, 30%; in the experiment on FGR it was 20%; in the experiment on FLT1, 33%.
`CN1c2ccc(NCc3ccc(F)cc3)cc2-c2c(cnn2C)S1(=O)=O`: the “%Inh” value worked out at 0% in the experiment with ERN1; 0% in the experiment with FER; 4% in the experiment with FES; 2% in the experiment on FGFR1; 2% with FGFR2; 0% with FGFR3. The “%Inh” value with FGFR4, with FGR and in the experiment with FLT1 was 0% each time.
On to `Cc1cccc(-c2nc(Nc3ccc4ncsc4c3)c3ccccc3n2)n1` [GW867588], for which the “%Inh” value in the experiment with ERN1 was determined as 38%; with FAK, 3%; with FER it was 0%; with FES, 13%; in the experiment on FGFR1 it was 0%; in the experiment with FGFR2, 0%. Also, the “%Inh” value in the experiment with FGFR3 is reported as 0%; in the experiment on FGFR4 it was 0%; in the experiment on FGR it was 17%; with FLT1, 0%.
Regarding `COc1ccc(CNC(=O)NC2CCN(c3ccnc(Nc4ccc(OC)cc4)n3)C2)cc1` (stereo not drawn) [GSK1379727], the “%Inh” value in the experiment on ERN1 came to 0%; in the experiment with FAK, 0%; in the experiment on FER, 8%; in the experiment with FES, 1%; in the experiment on FGFR1, 0%; in the experiment on FGFR2, 7%. In addition, the “%Inh” value is 18% with FGFR3, 0% with FGFR4, 26% in the experiment on FGR and 5% in the experiment on FLT1.
On to `Cc1nnc(-c2ccc3ncc(-c4ccc(S(C)=O)cc4)n3c2)o1` (stereo not drawn), for which the “%Inh” value in the experiment with ERN1 turned out to be 10%; with FAK it was 0%; with FER it was 0%; in the experiment on FES, 4%; in the experiment with FGFR1, 0%; in the experiment with FGFR2, 0%. The “%Inh” value in the experiment on FGFR3, in the experiment on FGFR4, in the experiment with FGR and in the experiment with FLT1 was 0% throughout.
Regarding `O=C1Cc2cc(Nc3nc(NCc4cccc(S(=O)(=O)C(F)(F)F)c4)ncc3C(F)(F)F)ccc2N1`, the “%Inh” value in the experiment with ERN1 amounted to 0%; in the experiment with FAK, 0%; in the experiment with FER it was 0%; in the experiment with FES, 7%; with FGFR1, 0%; in the experiment with FGFR2 it was 1%. For the same molecule, the “%Inh” value in the experiment on FGFR3 is 5%; with FGFR4 it was 0%; in the experiment with FGR, 0%; in the experiment with FLT1, 0%.
For `CN(C1=C(c2ccccc2)C(=O)NC1=O)c1ccccc1` [SB-334860], the “%Inh” value amounted to 20% in the experiment on ERN1; 0% in the experiment with FAK; 19% in the experiment on FER; 0% in the experiment on FES; 0% in the experiment on FGFR1; 0% in the experiment with FGFR2. Besides, the “%Inh” value with FGFR3 is on record as 24%; in the experiment on FGFR4, 18%; with FGR, 17%; with FLT1, 0%.
`c1ccc(-c2cc(-c3c[nH]nc3-c3ccccn3)ccn2)cc1` [GW576604]: the “%Inh” value with ERN1 is reported as 0%; with FAK it was 6%; in the experiment with FER, 13%; in the experiment on FES it was 0%; with FGFR1, 0%; with FGFR2, 0%. In addition, the “%Inh” value in the experiment with FGFR3 stood at 0%; in the experiment with FGFR4 it was 67%; in the experiment on FGR it was 9%; in the experiment on FLT1 it was 46%.
For the molecule `Cl.Cl.Cl.Fc1ccc(-c2ncn(C3CCNCC3)c2-c2ccnc(Nc3ccccc3)n2)cc1` [SB-238039], the “%Inh” value is 19% and 6% in the experiment on ERN1 (1 µM); 0% in the experiment on FAK; 0% and 1% in the experiment with FER (1 µM); 0% in the experiment with FES; 11% and 0% in the experiment with FGFR1 (1 µM); 0% with FGFR2. Further, the “%Inh” value with FGFR3 was 0%; in the experiment with FGFR4, 0%; in the experiment with FGR (1 µM) it was 60% and 41%; in the experiment with FLT1 (1 µM) it was 7% and 25%.
As for `Nc1nc(-c2ccc3c(N)n[nH]c3c2)cc(N2CCCC2)n1` [GSK2227430], the “%Inh” value in the experiment with ERN1 is reported as 0%; in the experiment with FAK, 0%; in the experiment with FER it was 0%; with FES, 1%; in the experiment with FGFR1 it was 0%; in the experiment with FGFR2 it was 38%. The “%Inh” value in the experiment with FGFR3 came out at 0%; in the experiment on FGFR4, 0%; with FGR, 20%; with FLT1, 14%.
